# Measured values: PubChem BioAssay (Tox21)
# Unmarked numbers belong to inactive results. Results filed as inconclusive are left out. Entries that show only a call come without a potency. The source made the active and inactive calls. Unless noted, calls follow the shape of the dose curve; as a rule, active = well fitted curve in the direction sought with a large enough effect in the repeat runs; inconclusive = weak or mixed curves; inactive = no such curve, though single readings can be large; an effect the other way counts as inactive or inconclusive.
# Tests used:
# [1] = qHTS assay for identifying genotoxic compounds that show differential cytotoxicity against isogenic chicken DT40 cell lines with known DNA damage response pathways - Rev3 mutant cell line (AID 743014); also: nearly all actives have a fitted effect of over 55% in size; also: potency is read from the fitted curve at half-maximal effect
# [2] = target: Androgen receptor (Homo sapiens) (UniProt P10275); test: qHTS assay to identify small molecule antagonists of the androgen receptor (AR) signaling pathway (AID 743035; active = well fitted inhibition curve with a large enough effect in the signal ratio in the repeat runs, not every such curve was filed as active; the % refers to the signal ratio; also: potency is read from the fitted curve at half-maximal effect)
# Summary of the method: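 AR-bla HEK293 reporter cells; 4 h settle at 37C/5% CO2; compound + R1881 agonist, 16 h at 37C; LiveBLAzer B/G FRET substrate 2 h RT; fluorescence intensity read. qHTS format.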
# [3] = target: Androgen receptor (Homo sapiens) (UniProt P10275); test: qHTS assay to identify small molecule agonists of the androgen receptor (AR) signaling pathway (AID 743036; active = well fitted activation curve with a large enough effect in the signal ratio in the repeat runs, with a control signal flat, not every such curve was filed as active; the % refers to the signal ratio; also: potency is read from the fitted curve at half-maximal effect)
# Summary of the method: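 Quantitative HTS of the Tox21 10K library in HEK293 cells bearing a stably integrated UAS-controlled beta-lactamase reporter. Compound exposure lasted 16 h at 37C. Reporter activity was detected by FRET substrate fluorescence after 2 h at room temperature.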
# [4] = target: Androgen receptor (Homo sapiens) (UniProt P10275); test: qHTS assay to identify small molecule agonists of the androgen receptor (AR) signaling pathway using the MDA cell line (AID 743040; also: nearly all actives have a fitted effect of over 20% in size; also: potency is read from the fitted curve at half-maximal effect)
# Summary of the method: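 Testing was done with the MDA-kb2 AR-luc line, a human breast carcinoma stably transfected with MMTV-luciferase containing AR and GR response elements. Cells were exposed 16 h at 37C before ONE-Glo luminescence detection.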
# [5] = target: Androgen receptor (Homo sapiens) (UniProt P10275); test: qHTS assay to identify small molecule antagonists of the androgen receptor (AR) signaling pathway using the MDA cell line (AID 743042; also: nearly all actives have a fitted effect of over 55% in size; also: potency is read from the fitted curve at half-maximal effect)
# Summary of the method: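 MDA-kb2 breast carcinoma cells carrying MMTV-luciferase (AR/GR responsive) were co-treated with compounds and the agonist R1881 for 16 h at 37C. Inhibition read as ONE-Glo luminescence; CellTiter-Fluor fluorescence measured in parallel for cytotoxicity.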
# [6] = target: Peroxisome proliferator-activated receptor gamma (Homo sapiens) (UniProt P37231); test: qHTS assay to identify small molecule agonists of the peroxisome proliferator-activated receptor gamma (PPARg) signaling pathway (AID 743094; active = well fitted activation curve with a large enough effect in the signal ratio in the repeat runs, not every such curve was filed as active; the % refers to the signal ratio)
# Summary of the method: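 HEK293H PPARg-bla cells, 5 h settle at 37C/5% CO2; compound (DMSO) 17 h, 37C; B/G FRET substrate 1 h RT; fluorescence intensity read-out. qHTS format.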
# [7] = target: Glucocorticoid receptor (Homo sapiens) (UniProt P04150); test: qHTS assay to identify small molecule antagonists of the glucocorticoid receptor (GR) signaling pathway (AID 720692; active = well fitted inhibition curve with a large enough effect in the signal ratio in the repeat runs, not every such curve was filed as active; the % refers to the signal ratio; also: potency is read from the fitted curve at half-maximal effect)
# Summary of the method: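 Read-out: beta-lactamase FRET substrate fluorescence, 2 h at room temperature, in HeLa cells stably carrying a GRE-driven bla reporter. Compounds were co-incubated with 5 nM dexamethasone agonist (final) for 18 h at 37 C.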
# [8] = qHTS assay for small molecule activators of the heat shock response signaling pathway (AID 743210; active = well fitted activation curve with a large enough effect in the signal ratio in the repeat runs, with a control signal flat, not every such curve was filed as active; the % refers to the signal ratio;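 also: HeLa cells with beta-lactamase reporter driven by heat shock elements; series mostly up to about 63 µM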)
# Summary of the method: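 Following overnight attachment, HSE-bla HeLa cells received test compounds for 5 h at 37 C; beta-lactamase activity was then detected via FRET substrate fluorescence.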
# [9] = Caspase-3/7 induction in HepG2 cells by small molecules, qHTS assay (AID 1346978); also: nearly all actives have a fitted effect of over 15% in size
# Summary of the method: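 Wild-type HepG2 cells, 2,000/well, settled 5 hr at 37 C and 5% CO2, then compound-treated for 17 hr; caspase-3/7 activity read by luminescent Caspase-Glo 3/7 after 30 min at room temperature.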
# [10] = target: Acetylcholinesterase (Homo sapiens) (UniProt P22303); test: Acetylcholinesterase (AChE) small molecule antagonists: enzyme-based qHTS assay with human liver microsomes (AID 1347399; calls by dose curve; also: nearly all actives have a fitted effect of over 60% in size); details: Potency: qHTS inhibition; outcome: qHTS inhibition
# Summary of the method: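 Recombinant human AChE (50 mU/mL in the enzyme mix) and human liver microsomes (0.25 mg/mL final) were preincubated with compound and NADPH (0.25 mg/mL final) for 30 min at 37 C. Acetylthiocholine/DTNB was then added; thiocholine was read colorimetrically after 10 min at room temperature.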
# [11] = target: Estrogen receptor (Homo sapiens) (UniProt P03372); test: qHTS assay to identify small molecule antagonists of the estrogen receptor alpha (ER-alpha) signaling pathway (AID 743069; active = well fitted curve in the direction sought with a large enough effect in the signal ratio in the repeat runs, not every such curve was filed as active; the % refers to the signal ratio; also: potency is read from the fitted curve at half-maximal effect)
# Summary of the method: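 In this cell-based reporter format, GripTite HEK293 cells harbouring ER-alpha-UAS-bla were grown overnight with 2% charcoal-stripped FBS, dosed with DMSO-dissolved compounds, then challenged with 17beta-estradiol. After 18 hr at 37C, beta-lactamase activity was detected by FRET fluorescence.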
# [12] = target: Nuclear receptor subfamily 1 group I member 2 (Rattus norvegicus) (UniProt Q9R1A7); test: Rat pregnane X receptor (rPXR) activation by small molecules, qHTS assay (AID 1346983); details: rPXR luciferase reporter cells, One-Glo luminescence, 24 h; max activation: active compounds read high; also: nearly all actives have a fitted effect of over 20% in size
# Summary of the method: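 Cell-based rPXR activation assay: rPXR cells, 2,000 per well, rested 5hr at 37 C, then exposed to compounds in DMSO for 24 hr at 37 C. Luciferase activity read by One-Glo luminescence after 30 min at room temperature.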
# [13] = target: Nuclear receptor subfamily 1 group I member 2 (Homo sapiens) (UniProt O75469); test: CYP3A4 induction through human pregnane X receptor (PXR) by small molecules, qHTS assay (AID 1346984); also: nearly all actives have a fitted effect of over 40% in size; also: potency is read from the fitted curve at half-maximal effect
# Summary of the method: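 HepG2-derived DPX-2 line carrying PXR plus a CYP3A4-promoter luciferase reporter; cells plated 5 hr, compound-exposed 24 hr at 37C. CYP3A4 activity probed with 3uM (final) Luciferin-IPA for 3hr, then luciferase read after One-Glo.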
# [14] = target: Nuclear receptor subfamily 1 group I member 2 (Homo sapiens) (UniProt O75469); test: Human pregnane X receptor (PXR) activation by small molecules, qHTS assay (AID 1346985); also: nearly all actives have a fitted effect of over 40% in size; also: potency is read from the fitted curve at half-maximal effect
# Summary of the method: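 DPX-2 cells (HepG2 co-transfected with a PXR response element and a CYP3A4-promoter luciferase construct) were seeded at 2,000 per well, rested 5 hr at 37C, then exposed to DMSO-dissolved compounds for 24 hr. Activation was read as luciferase luminescence.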
# [15] = target: Androgen receptor (Homo sapiens) (UniProt P10275); test: qHTS assay to identify small molecule agonists of the androgen receptor (AR) signaling pathway in the presence of an antagonist (AID 1259381; calls by dose curve; also: nearly all actives have a fitted effect of over 15% in size)
# Summary of the method: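 Luciferase read-out (ONE-Glo, 30min room temperature) in MDA-kb2 MMTV-reporter cells; agonist mode run in presence of AR antagonist nilutamide, 3.0uM final. Compounds tested as 15-point series, 16hr exposure at 37C, 0% CO2.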
# Chain of Glucocorticoid receptor (Homo sapiens) (P04150 whole entry, looked up): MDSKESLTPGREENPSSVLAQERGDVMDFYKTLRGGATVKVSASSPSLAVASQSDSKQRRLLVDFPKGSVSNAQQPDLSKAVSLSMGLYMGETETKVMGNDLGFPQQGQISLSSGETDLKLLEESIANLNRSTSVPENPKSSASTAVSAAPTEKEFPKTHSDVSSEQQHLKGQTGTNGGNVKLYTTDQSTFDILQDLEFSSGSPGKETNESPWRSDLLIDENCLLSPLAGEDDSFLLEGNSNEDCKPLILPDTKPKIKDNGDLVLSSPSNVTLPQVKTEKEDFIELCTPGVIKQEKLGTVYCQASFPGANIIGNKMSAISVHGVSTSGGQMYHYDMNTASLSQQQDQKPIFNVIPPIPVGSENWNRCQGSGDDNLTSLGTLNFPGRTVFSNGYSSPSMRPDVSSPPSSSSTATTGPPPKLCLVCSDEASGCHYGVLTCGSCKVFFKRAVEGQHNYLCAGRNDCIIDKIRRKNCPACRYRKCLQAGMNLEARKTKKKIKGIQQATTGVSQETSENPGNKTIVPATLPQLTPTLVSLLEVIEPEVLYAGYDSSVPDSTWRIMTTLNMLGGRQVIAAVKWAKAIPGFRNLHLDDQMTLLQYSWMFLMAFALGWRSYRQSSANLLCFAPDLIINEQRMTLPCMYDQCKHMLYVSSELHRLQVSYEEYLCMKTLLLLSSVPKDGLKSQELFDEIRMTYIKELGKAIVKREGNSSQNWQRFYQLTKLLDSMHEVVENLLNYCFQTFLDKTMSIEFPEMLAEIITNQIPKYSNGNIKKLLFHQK
# Chain of Androgen receptor (Homo sapiens) (P10275 whole entry, looked up): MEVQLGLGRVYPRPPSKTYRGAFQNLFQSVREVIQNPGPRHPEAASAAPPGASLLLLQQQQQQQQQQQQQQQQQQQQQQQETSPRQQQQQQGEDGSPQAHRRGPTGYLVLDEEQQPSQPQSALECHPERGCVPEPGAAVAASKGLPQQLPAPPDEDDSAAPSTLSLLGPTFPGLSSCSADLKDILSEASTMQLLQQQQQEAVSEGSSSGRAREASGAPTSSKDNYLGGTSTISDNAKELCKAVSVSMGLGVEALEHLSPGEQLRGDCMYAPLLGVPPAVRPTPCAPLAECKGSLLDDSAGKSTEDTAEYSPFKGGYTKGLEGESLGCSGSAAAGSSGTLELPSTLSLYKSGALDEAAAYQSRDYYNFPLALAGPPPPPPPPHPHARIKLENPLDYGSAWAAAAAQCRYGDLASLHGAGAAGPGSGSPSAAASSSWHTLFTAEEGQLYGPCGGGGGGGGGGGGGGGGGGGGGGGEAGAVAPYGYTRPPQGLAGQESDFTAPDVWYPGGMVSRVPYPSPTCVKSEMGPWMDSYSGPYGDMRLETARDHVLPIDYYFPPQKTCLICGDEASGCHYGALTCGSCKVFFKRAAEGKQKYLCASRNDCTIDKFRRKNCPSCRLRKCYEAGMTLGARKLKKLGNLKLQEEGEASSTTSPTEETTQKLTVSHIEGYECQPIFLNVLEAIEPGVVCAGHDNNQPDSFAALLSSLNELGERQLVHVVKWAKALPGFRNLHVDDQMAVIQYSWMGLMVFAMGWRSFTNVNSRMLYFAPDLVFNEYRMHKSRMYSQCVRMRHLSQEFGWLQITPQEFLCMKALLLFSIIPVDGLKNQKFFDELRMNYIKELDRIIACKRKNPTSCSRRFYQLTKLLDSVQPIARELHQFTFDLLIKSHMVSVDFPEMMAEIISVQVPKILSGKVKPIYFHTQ
# Chain of Estrogen receptor (Homo sapiens) (P03372 whole entry, looked up): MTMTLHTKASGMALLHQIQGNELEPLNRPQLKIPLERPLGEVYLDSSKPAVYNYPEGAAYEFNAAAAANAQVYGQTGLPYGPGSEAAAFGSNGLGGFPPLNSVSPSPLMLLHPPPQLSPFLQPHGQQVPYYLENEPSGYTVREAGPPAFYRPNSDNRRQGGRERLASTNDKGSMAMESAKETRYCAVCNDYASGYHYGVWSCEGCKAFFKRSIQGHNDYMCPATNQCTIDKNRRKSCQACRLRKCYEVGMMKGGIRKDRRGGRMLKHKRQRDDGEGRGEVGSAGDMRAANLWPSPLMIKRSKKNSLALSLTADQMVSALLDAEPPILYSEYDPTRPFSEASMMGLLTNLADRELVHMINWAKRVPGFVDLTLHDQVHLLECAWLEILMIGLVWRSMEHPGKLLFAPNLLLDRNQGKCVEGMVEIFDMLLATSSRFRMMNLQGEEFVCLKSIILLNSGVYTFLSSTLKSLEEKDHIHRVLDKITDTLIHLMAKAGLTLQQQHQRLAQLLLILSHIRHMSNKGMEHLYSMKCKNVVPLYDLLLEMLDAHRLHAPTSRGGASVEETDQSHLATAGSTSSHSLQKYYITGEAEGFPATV
# Chain of Acetylcholinesterase (Homo sapiens) (P22303 whole entry, looked up): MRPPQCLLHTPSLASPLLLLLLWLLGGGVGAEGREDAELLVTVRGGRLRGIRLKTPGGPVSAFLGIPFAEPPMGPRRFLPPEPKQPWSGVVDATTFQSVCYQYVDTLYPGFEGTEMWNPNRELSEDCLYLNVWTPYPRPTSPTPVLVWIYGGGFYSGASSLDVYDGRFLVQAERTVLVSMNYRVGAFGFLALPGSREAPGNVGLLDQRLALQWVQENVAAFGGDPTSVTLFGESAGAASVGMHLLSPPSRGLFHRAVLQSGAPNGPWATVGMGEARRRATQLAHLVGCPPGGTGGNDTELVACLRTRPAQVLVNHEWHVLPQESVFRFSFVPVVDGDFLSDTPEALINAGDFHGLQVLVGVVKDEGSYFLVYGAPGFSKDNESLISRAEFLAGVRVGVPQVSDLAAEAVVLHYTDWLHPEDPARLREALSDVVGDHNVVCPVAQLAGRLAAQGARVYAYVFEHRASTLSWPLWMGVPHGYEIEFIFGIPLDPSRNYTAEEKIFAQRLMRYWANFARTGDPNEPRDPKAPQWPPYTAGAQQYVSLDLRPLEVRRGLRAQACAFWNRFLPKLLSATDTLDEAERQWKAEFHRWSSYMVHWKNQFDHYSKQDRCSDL
# Chain of Nuclear receptor subfamily 1 group I member 2 (Rattus norvegicus) (Q9R1A7 whole entry, looked up): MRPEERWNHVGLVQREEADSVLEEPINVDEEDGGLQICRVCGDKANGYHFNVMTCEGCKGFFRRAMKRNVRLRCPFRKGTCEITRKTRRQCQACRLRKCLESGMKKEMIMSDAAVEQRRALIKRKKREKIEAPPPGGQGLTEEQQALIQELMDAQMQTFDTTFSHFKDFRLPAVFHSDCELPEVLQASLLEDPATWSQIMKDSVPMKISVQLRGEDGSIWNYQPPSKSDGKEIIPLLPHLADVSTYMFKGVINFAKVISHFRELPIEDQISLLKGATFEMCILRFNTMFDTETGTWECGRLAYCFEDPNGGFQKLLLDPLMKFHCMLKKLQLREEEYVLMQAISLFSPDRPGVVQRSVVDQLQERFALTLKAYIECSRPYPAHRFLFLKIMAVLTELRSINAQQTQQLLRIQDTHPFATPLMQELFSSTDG
# Chain of Peroxisome proliferator-activated receptor gamma (Homo sapiens) (P37231 whole entry, looked up): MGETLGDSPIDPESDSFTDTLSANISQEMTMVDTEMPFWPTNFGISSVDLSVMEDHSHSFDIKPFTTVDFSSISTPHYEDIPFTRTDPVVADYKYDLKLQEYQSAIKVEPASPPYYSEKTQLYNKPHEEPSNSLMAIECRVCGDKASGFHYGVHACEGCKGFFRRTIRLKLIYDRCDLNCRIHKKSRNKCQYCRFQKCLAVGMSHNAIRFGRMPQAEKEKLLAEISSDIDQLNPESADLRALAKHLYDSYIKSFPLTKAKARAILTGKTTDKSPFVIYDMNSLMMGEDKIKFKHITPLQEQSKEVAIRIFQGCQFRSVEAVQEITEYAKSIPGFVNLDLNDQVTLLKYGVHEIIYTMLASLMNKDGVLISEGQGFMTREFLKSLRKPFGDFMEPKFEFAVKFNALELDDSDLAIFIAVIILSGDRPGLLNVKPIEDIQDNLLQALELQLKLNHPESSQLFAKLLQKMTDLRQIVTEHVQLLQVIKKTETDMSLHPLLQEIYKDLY
smiles,measurement,setting,value
C[C@@H]1[C@@H]2Cc3ccc(O)cc3[C@@]1(C)CCN2CCc1ccccc1,Potency,[1],9.57 µM (active)
CCCCNC(C)(C)[P+](=O)O,Potency,[1],inactive
same,Potency,[2],inactive
same,Potency,[3],inactive
same,Potency,[4],inactive
same,Potency,[5],inactive
same,Potency,[6],inactive
C[N+](C)(C)CCCCCCCCCC[N+](C)(C)C,Potency,[7],inactive
same,Potency,[8],inactive
same,Potency,[9],inactive
same,Potency,[10],inactive
C[C@H]1CC[C@]2(NC1)O[C@H]1C[C@H]3[C@@H]4CC[C@H]5C[C@@H](O)CC[C@]5(C)[C@H]4CC[C@]3(C)[C@H]1[C@@H]2C,Potency,[1],inactive
same,Potency,[11],inactive
same,Potency,[6],inactive
same,max activation,[12],11.8%
same,Potency,[13],inactive
same,Potency,[14],inactive
CC(=O)O[C@H]1C[C@H](O[C@H]2[C@@H](O)C[C@H](O[C@H]3[C@@H](O)C[C@H](O[C@H]4CC[C@@]5(C)[C@H](CC[C@@H]6[C@@H]5C[C@@H](O)[C@]5(C)[C@@H](C7=CC(=O)OC7)CC[C@]65O)C4)O[C@@H]3C)O[C@@H]2C)O[C@H](C)[C@H]1O[C@@H]1O[C@H](CO)[C@@H](O)[C@H](O)[C@H]1O,Potency,[1],0.75 µM (active)
same,Potency,[2],0.301 µM (active)
same,max activation,[12],4.17%
same,Potency,[14],inactive
C[C@@H]1[C@H](O)[C@@H](C)/C=C/C=C/CC/C=C/C=C/C=C/C=C/[C@H](O[C@H]2O[C@@H](C)[C@H](O)[C@@H](N)[C@H]2O)CC2O[C@](O)(C[C@@H](O)[C@H](O)CC[C@@H](O)C[C@@H](O)C[C@@H](O)CC(=O)O[C@H]1C)C[C@H](O)[C@H]2C(=O)O,Potency,[1],inactive
same,Potency,[2],inactive
same,Potency,[3],inactive
same,Potency,[4],inactive
same,Potency,[5],inactive
same,Potency,[11],inactive
C[C@H]1[C@H]2Cc3ccc(O)cc3[C@]1(C)CCN2CCc1ccccc1,Potency,[7],inactive
same,Potency,[1],15.2 µM (active)
same,Potency,[11],inactive
COc1cc2c(cc1OC)[C@@H]1CC(=O)[C@@H](CC(C)C)CN1CC2,Potency,[9],inactive
same,Potency,[10],inactive
c1ccc(-c2ccccc2-c2ccccc2)cc1,Potency,[15],inactive
same,Potency,[10],inactive
CC1(C)C(C=C(Cl)Cl)C1C(=O)OCc1cccc(Oc2ccccc2)c1 (stereo unspecified),Potency,[9],inactive
same,Potency,[10],inactive
C[C@]12C[C@H]3S[C@H]3C[C@@H]1CC[C@@H]1[C@@H]2CC[C@]2(C)[C@@H](O)CC[C@@H]12,Potency,[1],inactive
same,Potency,[3],0.0032 µM (active)
same,Potency,[4],0.0003 µM (active)
same,Potency,[5],inactive
same,Potency,[6],inactive
same,max activation,[12],11.2%
same,Potency,[13],inactive
same,Potency,[14],inactive
CCN(CC)CCO[C@H]1CC[C@@]2(C)C(=CC[C@@H]3[C@@H]2CC[C@]2(C)C(=O)CC[C@@H]32)C1,Potency,[11],inactive
same,Potency,[6],inactive
same,max activation,[12],3.39%
same,Potency,[13],7.94 µM (active)
CN1[C@@H]2CC[C@H]1CC(OC(=O)C(CO)c1ccccc1)C2 (stereo partly specified),Potency,[9],inactive
O=c1c2ccccc2[se]n1-c1ccccc1,Potency,[1],8.41 µM (active)
same,Potency,[4],inactive
C[C@]12CC[C@H]3[C@@H](CCC4=CC(=O)CC[C@@]43C)[C@@H]1CC[C@H]2O,Potency,[7],4.25 µM (active)
same,max activation,[12],-0.613%
same,Potency,[13],inactive
O.O.O.O=C([O-])C(O)C(O)C(=O)[O-].O=C([O-])C(O)C(O)C(=O)[O-].[K+].[K+].[Sb].[Sb] (stereo unspecified),Potency,[11],19 µM [inhibitor] (active)
COC(=O)[C@]12CCC(C)(C)C[C@H]1[C@H]1C(=O)C=C3[C@@]4(C)C=C(C#N)C(=O)C(C)(C)[C@@H]4CC[C@@]3(C)[C@]1(C)CC2,Potency,[4],inactive
same,Potency,[5],2.37 µM (active)
O=P1(N(CCCl)CCCl)NC(OO)CCO1 (stereo unspecified),Potency,[7],inactive
same,Potency,[11],inactive
CC(=O)OC(C)=O,Potency,[8],inactive
same,Potency,[9],inactive
same,Potency,[10],inactive
NCCNCCNCCNCCN,Potency,[10],inactive
F/C(COc1ccc2c(c1)[nH]c1ccccc12)=C1/CN2CCC1CC2,Potency,[11],19 µM [inhibitor] (active)
same,Potency,[13],inactive
same,Potency,[14],22.4 µM (active)
